Reference: PubChem BioAssay AID1159580 (chemical genetic matrix, 2015)
In all, about 5,500 compounds went through this assay and about 2,000 (36%) were called active. Roughly 18% stayed inconclusive and do not appear here. Rule as the data show it: active = normalized growth mostly below about 0.91 (no sharp cut-off); inconclusive = no clear call, values can overlap the other calls; inactive = mostly above about 0.92. This is one part of the list.

Assay: chemical genetic growth profiling, strain panel (AID 1159580);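 also: tested at 20 µM; growth read once vehicle control cultures reached saturation at 30 °C; 1 = growth at the plate median or of vehicle wells; lower values mean less growth of the strain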
Conditions: growth OD

Measured: normalized growth

COc1ccc(-c2cc(C(F)F)nn2-c2ccc(S(N)(=O)=O)cc2)cc1F
inactive: S. cerevisiae deletion strains, locus YJR075W, strain HOC1, active compounds read low 1.01 | S. cerevisiae deletion strains, locus YKL009W, strain mrt4, active compounds read low 1.02 | S. cerevisiae deletion strains, locus YKL068W, active compounds read low 1 | S. cerevisiae deletion strains, locus YKL085W, strain MDH1 (second series), active compounds read low 1 | S. cerevisiae deletion strains, locus YKL085W, strain MDH1, active compounds read low 1 | S. cerevisiae deletion strains, locus YKL160W, strain elf1, active compounds read low 0.995 | S. cerevisiae deletion strains, locus YKL190W, strain CNB1, active compounds read low 1 | S. cerevisiae deletion strains, locus YKR001C, strain vps1, active compounds read low 1.01 | S. cerevisiae deletion strains, locus YKR026C, strain gcn3, active compounds read low 1 | S. cerevisiae deletion strains, locus YKR091W, strain srl3, active compounds read low 1.01 | S. cerevisiae deletion strains, locus YLL001W, strain dnm1, active compounds read low 0.994 | S. cerevisiae deletion strains, locus YLL026W, active compounds read low 1 | S. cerevisiae deletion strains, locus YLL041C, strain sdh2, active compounds read low 1.01 | S. cerevisiae deletion strains, locus YLR027C, strain aat2, active compounds read low 1 | S. cerevisiae deletion strains, locus YLR039C, strain RIC1, active compounds read low 1.01 | S. cerevisiae deletion strains, locus YLR058C, strain SHM2, active compounds read low 1.01 | S. cerevisiae deletion strains, locus YLR102C, strain apc9, active compounds read low 1.01 | S. cerevisiae deletion strains, locus YLR113W, strain HOG1, active compounds read low 1.05 | S. cerevisiae deletion strains, locus YLR221C, strain rsa3, active compounds read low 1 | S. cerevisiae deletion strains, locus YLR258W, strain gsy2, active compounds read low 1.01 | S. cerevisiae deletion strains, locus YLR262C, strain YPT6 (second series), active compounds read low 1.01 | S. cerevisiae deletion strains, locus YLR262C, strain YPT6, active compounds read low 0.992 | S. cerevisiae deletion strains, locus YLR268W, strain sec22, active compounds read low 0.992 | S. cerevisiae deletion strains, locus YLR320W, strain mms22, active compounds read low 0.962 | S. cerevisiae deletion strains, locus YLR330W, strain CHS5, active compounds read low 1.01 | S. cerevisiae deletion strains, locus YLR342W, strain FKS1 (second series), active compounds read low 1.08 | S. cerevisiae deletion strains, locus YLR342W, strain FKS1, active compounds read low 0.991 | S. cerevisiae deletion strains, locus YLR357W, strain rsc2, active compounds read low 0.995 | S. cerevisiae deletion strains, locus YLR370C, strain arc18, active compounds read low 1.02 | S. cerevisiae deletion strains, locus YLR371W, strain rom2, active compounds read low 1.03 | S. cerevisiae deletion strains, locus YLR384C, strain iki3, active compounds read low 1 | S. cerevisiae deletion strains, locus YLR418C, strain cdc73, active compounds read low 0.951 | S. cerevisiae deletion strains, locus YML016C, strain PPZ1, active compounds read low 1 | S. cerevisiae deletion strains, locus YML032C, strain rad52, active compounds read low 1.05 | S. cerevisiae deletion strains, locus YML120C, strain ndi1, active compounds read low 0.999 | S. cerevisiae deletion strains, locus YML124C, strain tub3, active compounds read low 1.01 | S. cerevisiae deletion strains, locus YMR058W, strain fet3, active compounds read low 0.995 | S. cerevisiae deletion strains, locus YMR078C, strain ctf18, active compounds read low 1.02 | S. cerevisiae deletion strains, locus YMR125W, strain sto1, active compounds read low 1.02 | S. cerevisiae deletion strains, locus YMR129W, active compounds read low 1.01 | S. cerevisiae deletion strains, locus YMR205C, strain PFK2, active compounds read low 0.976 | S. cerevisiae deletion strains, locus YMR223W, strain ubp8, active compounds read low 1.04 | S. cerevisiae deletion strains, locus YMR231W, strain pep5, active compounds read low 1 | S. cerevisiae deletion strains, locus YMR263W, strain SAP30, active compounds read low 0.996 | S. cerevisiae deletion strains, locus YMR307W, strain GAS1, active compounds read low 1.04 | S. cerevisiae deletion strains, locus YNL067W, strain RPL9B, active compounds read low 0.996 | S. cerevisiae deletion strains, locus YNL071W, strain lat1, active compounds read low 0.996 | S. cerevisiae deletion strains, locus YNL128W, strain TEP1, active compounds read low 1 | S. cerevisiae deletion strains, locus YNL153C, strain GIM3, active compounds read low 0.982 | S. cerevisiae deletion strains, locus YNL183C, strain NPR1, active compounds read low 1 | S. cerevisiae deletion strains, locus YNL209W, strain ssb2, active compounds read low 1.01 | S. cerevisiae deletion strains, locus YNL233W, strain BNI4, active compounds read low 1.01 | S. cerevisiae deletion strains, locus YNL248C, strain rpa49, active compounds read low 0.996 | S. cerevisiae deletion strains, locus YNL250W, strain rad50, active compounds read low 1.02 | S. cerevisiae deletion strains, locus YNL271C, strain bni1, active compounds read low 1.02 | S. cerevisiae deletion strains, locus YNL298W, strain CLA4, active compounds read low 1.02 | S. cerevisiae deletion strains, locus YNL307C, strain MCK1, active compounds read low 1.03 | S. cerevisiae deletion strains, locus YNL322C, strain KRE1 (second series), active compounds read low 1 | S. cerevisiae deletion strains, locus YNL322C, strain KRE1, active compounds read low 1 | S. cerevisiae deletion strains, locus YNR049C, strain mso1, active compounds read low 1.01 | S. cerevisiae deletion strains, locus YNR052C, strain pop2, active compounds read low 1.03 | S. cerevisiae deletion strains, locus YOL006C, strain TOP1, active compounds read low 1.02 | S. cerevisiae deletion strains, locus YOL012C, strain htz1 1.3 | S. cerevisiae deletion strains, locus YOL147C, strain pex11, active compounds read low 1.01 | S. cerevisiae deletion strains, locus YOR001W, strain rrp6, active compounds read low 1.01 | S. cerevisiae deletion strains, locus YOR061W, strain CKA2, active compounds read low 1 | S. cerevisiae deletion strains, locus YOR069W, strain VPS5, active compounds read low 1 | S. cerevisiae deletion strains, locus YOR070C, strain gyp1, active compounds read low 1 | S. cerevisiae deletion strains, locus YOR080W, strain dia2, active compounds read low 0.99 | S. cerevisiae deletion strains, locus YOR083W, strain WHI5, active compounds read low 0.989 | S. cerevisiae deletion strains, locus YOR106W, strain vam3, active compounds read low 0.993 | S. cerevisiae deletion strains, locus YOR136W, strain idh2, active compounds read low 1.02 | S. cerevisiae deletion strains, locus YOR144C, strain elg1, active compounds read low 1.01 | S. cerevisiae deletion strains, locus YOR184W, strain ser1, active compounds read low 1.05 | S. cerevisiae deletion strains, locus YOR231W, strain MKK1, active compounds read low 1.04 | S. cerevisiae deletion strains, locus YOR265W, strain rbl2, active compounds read low 1.01 | S. cerevisiae deletion strains, locus YOR270C, strain vph1, active compounds read low 0.976 | S. cerevisiae deletion strains, locus YOR290C, strain snf2, active compounds read low 1.01 | S. cerevisiae deletion strains, locus YOR316C, strain cot1, active compounds read low 1.01 | S. cerevisiae deletion strains, locus YPL051W, strain arl3, active compounds read low 0.991 | S. cerevisiae deletion strains, locus YPL055C, strain LGE1, active compounds read low 0.97 | S. cerevisiae deletion strains, locus YPL078C, strain atp4, active compounds read low 0.998 | S. cerevisiae deletion strains, locus YPL106C, strain sse1, active compounds read low 0.993 | S. cerevisiae deletion strains, locus YPL240C, strain hsp82, active compounds read low 0.99 | S. cerevisiae deletion strains, locus YPL241C, strain CIN2, active compounds read low 0.999 | S. cerevisiae deletion strains, locus YPL256C, strain CLN2, active compounds read low 1.09 | S. cerevisiae deletion strains, locus YPR119W, strain clb2, active compounds read low 1 | S. cerevisiae deletion strains, locus YPR141C, strain kar3, active compounds read low 1.01 | S. cerevisiae deletion strains, locus YPR163C, strain tif3, active compounds read low 1 | S. cerevisiae deletion strains, locus YPR167C, strain met16, active compounds read low 1.01 | S. cerevisiae deletion strains, strain wtn01, active compounds read low 1.02 | S. cerevisiae strains, strain wild type, active compounds read low 1.01
